From PubChem
This is one part of a sample in which hits are shown more often than they occur.
Pf Dd2 growth – qHTS Primary assay for Inhibitors of Plasmodium falciparum Dd2 growth in vitro | P. falciparum Dd2 growth, SYBR Green, 72 h | Potency, µM (series often up to 28.9 µM), actives largely listed as inhibitors | actives 4.3% (n = 120,000); active = well fitted inhibition curve with a large enough effect; also: nearly all actives have a fitted effect of over 65% in size
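Infected erythrocytes (Dd2, 0.3% parasitemia, 2.5% hematocrit final) are added to compound in RPMI-1640/Albumax II medium, grown 72 h at 37C in low oxygen, then lysed with saponin/Triton-X containing SYBR Green and read by fluorescence.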
Each line names hits and unclear results; the compound was inactive in the other large screens.

COc1cccc(C(=O)NC(C(=O)N2CCCCC2)C2CCN(C(=O)c3cccc(F)c3)CC2)c1 (stereo not given)	Pf Dd2 growth 8.9µM
O=C1c2ccccc2CN1C1CCN(Cc2cccnc2)CC1	none
Fc1ccc(-c2noc([C@@H]3Cc4nc[nH]c4CN3Cc3cccs3)n2)cc1Cl	Pf Dd2 growth 10µM
CN1CCN(c2nc3c(c(=O)[nH]2)CCN(Cc2ccccc2C#N)CC3)CC1	none
O=C(O)C[C@@H]1CCN(C(=O)c2ccccc2)C[C@@H]1CC1=NCCc2cc(F)ccc21	none
COc1ccc(Nc2cc(C(=O)NCCc3ccccc3)c3ccccc3n2)cc1OC	none
Cc1ccccc1CN1CCc2nc(C(=O)N3CCOCC3)oc2CC1	none
COc1ccc(CN2CC3(C2)C(=O)N(Cc2ccc(C)o2)C(=O)[C@@H]2C[C@@H](O)CN23)c2ccccc12	Pf Dd2 growth 10µM
O=C(NCc1ccc2nonc2c1)[C@@]12CNC[C@@H]1CN(C1CCCC1)C2	Pf Dd2 growth 7.94µM
Cc1ccccc1-c1cc(C(=O)NCCc2cnc[nH]2)c2c(c1)N(C)CCO2	none
COC(=O)Cc1c(C)c2ccc3c(c2oc1=O)CN(Cc1ccc(C)cc1)CO3	Pf Dd2 growth 11µM
CCN(CC)C(=O)c1sc2c(c1C)c(=O)n(Cc1ccccc1)c(=O)n2Cc1c(C)cc(C)cc1C	Pf Dd2 growth 10µM
CC(C)Oc1ccc2c(NC(=O)c3cocn3)nn(CC(F)(F)F)c2c1	none
CC(C)(C)NC(=O)N1CCC(OC2CCN(S(C)(=O)=O)CC2)CC1	none
CCc1ccc(NC(=O)N2CCc3c(c4ccccc4n3C)C2)cc1	none
CCOc1ccc(CC(=O)NCCc2csc(-c3ccc(Cl)cc3)n2)cc1	none
CC(=O)Nc1cccc(C(=O)NCCn2ccn3nc(-c4ccc(F)cc4)cc3c2=O)c1	none
COc1cccc(S(=O)(=O)N2CCC3(CC2)CC(OCC2CC2)CCO3)c1 (stereo not given)	none
Cc1ccc(C(=O)N2CCC3(CC2)N=C(c2ccc(Cl)cc2)NO3)cc1F	none
COc1ccc(C(=O)N2CCCCCC2c2nc(-c3cccnc3)no2)cc1 (stereo not given)	none
COc1ccc(-c2nn(-c3ccccc3C)cc2CN(C)Cc2cn(C)nc2C)cc1F	none
COC(=O)c1c(NC(C)=O)c2cc(NC(C)CC(C)(C)O)cnc2n1CCC(C)C (stereo not given)	none
OCCC1CN(Cc2cnn(-c3ccccc3)c2)CCN1Cc1cccs1 (stereo not given)	none
Cc1ccccc1NC(=O)c1c(NC(=O)c2ccncc2)sc2c1CCC(C(C)(C)C)C2 (stereo not given)	Pf Dd2 growth 5.6µM
Cc1nc2c(s1)CCCC2NC(=O)c1cc(-c2ccc(F)cc2)n[nH]1 (stereo not given)	none
COc1ccc2cc(C(=O)NCC(=O)N3CCCCCCNC(=O)CC3c3ccccc3)[nH]c2c1 (stereo not given)	Pf Dd2 growth 14.1µM
CCN(CCOc1ccc(F)cc1)C(=O)c1cnc(NC(C)C)nc1	none
CC(C)(C)c1ccc(CSC2=Nc3ccccc3C3=NC(CC(=O)NCc4cccs4)C(=O)N23)cc1 (stereo not given)	none
O=C(Cc1ccc(Cl)cc1)NCc1nnc2cc(-c3nc(C4CC4)no3)ccn12	Pf Dd2 growth 0.45µM
COC(=O)c1ccc2c(c1)nc1n2[C@@H](CNC(=O)NC2CCCCC2)COC1	none
COc1ccc(Cl)cc1NC(=O)Nc1c[nH]c(=O)[nH]c1=O	none
O=C(Cc1cccc(Cl)c1)N1CCC2(CC1)COc1ccccc1[S+](=O)([O-])N2	none
CC1=C[C@@H](CNC(=O)c2cnccn2)[C@H](C(C)C)C[C@H]1Cc1nnc(-c2ccccc2F)o1	none
O=C(CN1Cc2nc(OCc3ccc(F)cc3)ccc2OCC1=O)N1CCCC1	none
CN1CC(=O)N(C2CCCNC2)Cc2c(NCCCc3ccccc3)ncnc21 (stereo not given)	none
Cc1ccc(NC(=O)CCn2ccn3nc4c(c3c2=O)CCCC4)cc1	none
CC(C)(C)CN1CCOC[C@H]1c1ncc(-c2ccc(Cl)cc2)[nH]1	none
O=C(N1CCCCC1)N1CCN([S+](=O)([O-])c2ccc(Cl)nc2)C(=O)C1	none
C[C@@H]1CN(C(=O)c2cccc(N3CCCC3=O)c2)C[C@@]1(O)C1CCC1	none
COCC1CCN(C(=O)c2ccc(C)cc2F)C1 (stereo not given)	none
CCc1ccc(Nc2ncnc3c2cnn3-c2cc(Cl)ccc2C)cc1	Pf Dd2 growth 10µM
COc1ccc(N2CCN(C(=O)c3ccc4c(c3)N(Cc3cc(C)ccc3C)C(=O)c3ccccc3S4=O)CC2)cc1 (stereo not given)	none
O=C1CC(c2ccccc2)N(C(=O)CNC(=O)c2ccccn2)CCCCCCN1 (stereo not given)	none
CCc1ccc(NC(=O)Cn2c(=O)c(-c3noc(CC)n3)c3n(c2=O)CCCCC3)cc1	none
CCOc1ccccc1CN1CCCCCCNC(=O)CC1c1ccccc1 (stereo not given)	Pf Dd2 growth 11µM
CN(CC1CCOCC1)C(=O)NCc1cccc(F)c1	none
O=C1c2cnc(-c3ccccc3)nc2OCCN1Cc1ccccc1	none
